Results reported in PubChem BioAssay AID1159580 (chemical genetic matrix, 2015).
Out of some 5,500 compounds screened, about 2,000 (36%) were called active. Not shown: some 18% with an inconclusive outcome. No stated cut-off is given here; in the data, active means normalized growth mostly below about 0.91 (no sharp cut-off); inconclusive means no clear call, values can overlap the other calls; inactive means mostly above about 0.92. The list shows a part of the results.

Assay: chemical genetic growth profiling, strain panel (AID 1159580);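 further: tested at 20 µM; growth read once vehicle control cultures reached saturation at 30 °C; 1 = growth at the plate median or of vehicle wells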
Conditions: S. cerevisiae deletion strains, growth OD
[1] = locus YGR078C, strain PAC10, stronger effect = lower value
[2] = locus YMR263W, strain SAP30, stronger effect = lower value
[3] = locus YNL128W, strain TEP1, stronger effect = lower value
[4] = locus YPL055C, strain LGE1, stronger effect = lower value
[5] = locus YPL241C, strain CIN2, stronger effect = lower value

Measured: normalized growth

N#CC(C#N)=CNc1cccc(N)n1
inactive: locus YAL013W, strain DEP1, stronger effect = lower value 0.995 | locus YBR229C, strain ROT2, stronger effect = lower value 1.01 | locus YCL061C, strain MRC1, stronger effect = lower value 1.04 | locus YDL101C, strain DUN1, stronger effect = lower value 1.05 | locus YDL134C, strain PPH21, stronger effect = lower value 1.01 | locus YDR150W, strain NUM1, stronger effect = lower value 1.07 | locus YEL061C, strain CIN8, stronger effect = lower value 1 | [1] 1.02 | locus YGR229C, strain SMI1, stronger effect = lower value 1.02 | locus YHR030C, strain SLT2, stronger effect = lower value 1.05 | locus YHR087W, strain rtc3, stronger effect = lower value 0.968 | locus YJR043C, strain POL32, stronger effect = lower value 1.03 | locus YJR075W, strain HOC1, stronger effect = lower value 1.05 | locus YLR039C, strain RIC1, stronger effect = lower value 1.05 | locus YLR058C, strain SHM2 (second series), stronger effect = lower value 0.992 | locus YLR085C, strain ARP6, stronger effect = lower value 1.03 | locus YLR262C, strain YPT6, stronger effect = lower value 1 | locus YML094W, strain GIM5, stronger effect = lower value 0.991 | locus YMR219W, strain ESC1, stronger effect = lower value 1 | [2] 1.05 | [3] 1 | locus YNL153C, strain GIM3, stronger effect = lower value 1.02 | locus YNL298W, strain CLA4 (second series), stronger effect = lower value 1.01 | locus YNL322C, strain KRE1, stronger effect = lower value 1.01 | locus YNR030W, strain Alg12, stronger effect = lower value 1 | [4] 0.996 | [5] 1 | locus YPR135W, strain CTF4, stronger effect = lower value 1.07

CC(N)C1CCC(C(=O)Nc2ccncc2)CC1 (configuration not stated)
inactive: locus YAL040C, strain CLN3, stronger effect = lower value 0.989 | locus YCL061C, strain MRC1 (second series), stronger effect = lower value 1 | locus YDR363W, strain ESC2, stronger effect = lower value 0.985 | locus YER002W, strain NOP16, stronger effect = lower value 0.987 | [1] 1.02 | [2] 1 | locus YMR307W, strain GAS1, stronger effect = lower value 1.02 | [3] 1.01 | locus YNL175C, strain NOP13, stronger effect = lower value 0.992 | locus YNL197C, strain WHI3, stronger effect = lower value 0.99 | locus YNL224C, strain SQS1, stronger effect = lower value 0.993 | locus YOR083W, strain WHI5 (second series), stronger effect = lower value 1.05 | [4] 0.987 | [5] 0.996
